Measurements from publication PMC7862700, “An all-to-all approach to the identification of sequence-specific readers for epigenetic DNA modifications on cytosine”.

Legend:
Assay in all cases: DAPPL (digital affinity profiling via proximity ligation, sequencing); 10 mM Tris-HCl pH 7.5, 50 mM NaCl, 1 mM DTT, 4% glycerol, room temperature, 30 min; GST-TFs on glutathione beads, 16-mer random dsDNA library, 0.1% formaldehyde crosslink after washing; high values mean tight binding
Conditions in all cases: protein: recombinant; tags: N-terminal GST; dsDNA, one strand shown
FLI1 = target: T1, FLI1 (Homo sapiens, UniProt Q01543 1-452)
T1 sequence: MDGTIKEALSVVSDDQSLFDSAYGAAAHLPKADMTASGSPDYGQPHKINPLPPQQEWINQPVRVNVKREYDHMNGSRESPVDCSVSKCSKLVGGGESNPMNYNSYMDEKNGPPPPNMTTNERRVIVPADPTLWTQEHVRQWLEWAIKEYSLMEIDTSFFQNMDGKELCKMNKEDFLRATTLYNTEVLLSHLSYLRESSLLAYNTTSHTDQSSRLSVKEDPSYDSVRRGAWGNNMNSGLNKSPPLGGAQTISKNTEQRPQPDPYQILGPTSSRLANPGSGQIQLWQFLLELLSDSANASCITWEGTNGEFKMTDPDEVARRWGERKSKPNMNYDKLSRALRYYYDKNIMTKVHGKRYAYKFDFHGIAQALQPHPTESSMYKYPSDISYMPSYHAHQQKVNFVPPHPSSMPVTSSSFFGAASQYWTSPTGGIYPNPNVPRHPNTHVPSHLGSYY
Procedure, shortened: (§1)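 Binding signal is defined as a hexamer's read frequency for one factor over its frequency for the tag-only sample. To obtain reads, GST-fused human transcription factors were expressed in yeast, captured on glutathione beads, barcoded with DNA and pooled with that sample. Pools met 200 nmole of a 16-mer random double-stranded DNA library in Tris/NaCl/DTT/glycerol buffer for 30 min at room temperature before washing, 0.1% formaldehyde crosslinking, proximity ligation (BsaI/T4 ligase, 1 h, 37 °C), PCR and Illumina NextSeq500 sequencing.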

ELK1 = target: T2, ELK1 (Homo sapiens, UniProt P19419 1-428)
T2 sequence: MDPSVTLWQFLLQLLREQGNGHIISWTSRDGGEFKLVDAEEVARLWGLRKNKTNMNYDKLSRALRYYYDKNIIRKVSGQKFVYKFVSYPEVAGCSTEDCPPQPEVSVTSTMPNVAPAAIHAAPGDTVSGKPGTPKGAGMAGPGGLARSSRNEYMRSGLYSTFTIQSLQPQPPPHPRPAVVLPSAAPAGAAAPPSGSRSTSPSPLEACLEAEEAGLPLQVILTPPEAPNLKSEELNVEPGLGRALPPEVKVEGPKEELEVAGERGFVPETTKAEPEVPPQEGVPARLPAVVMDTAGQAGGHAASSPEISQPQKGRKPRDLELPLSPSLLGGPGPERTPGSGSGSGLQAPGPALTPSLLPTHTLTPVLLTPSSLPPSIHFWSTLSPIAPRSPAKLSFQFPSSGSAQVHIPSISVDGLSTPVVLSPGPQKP
Procedure, shortened: as §1

GABPA = target: T3, GABPA (Homo sapiens, UniProt Q06546 1-454)
T3 sequence: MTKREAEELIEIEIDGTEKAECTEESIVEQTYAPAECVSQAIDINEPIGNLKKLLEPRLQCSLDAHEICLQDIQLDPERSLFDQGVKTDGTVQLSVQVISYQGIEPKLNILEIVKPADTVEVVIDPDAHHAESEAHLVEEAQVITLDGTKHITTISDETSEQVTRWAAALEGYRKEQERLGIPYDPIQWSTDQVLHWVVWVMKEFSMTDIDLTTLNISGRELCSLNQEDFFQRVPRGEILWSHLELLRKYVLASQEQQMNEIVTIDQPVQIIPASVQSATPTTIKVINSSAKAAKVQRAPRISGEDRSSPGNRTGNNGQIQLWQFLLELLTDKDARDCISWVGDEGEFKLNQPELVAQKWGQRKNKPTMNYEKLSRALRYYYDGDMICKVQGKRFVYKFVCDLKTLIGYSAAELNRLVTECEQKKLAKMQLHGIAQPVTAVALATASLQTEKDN
Procedure, shortened: as §1

ERG = target: T4, ERG (Homo sapiens, UniProt P11308 1-479)
T4 sequence: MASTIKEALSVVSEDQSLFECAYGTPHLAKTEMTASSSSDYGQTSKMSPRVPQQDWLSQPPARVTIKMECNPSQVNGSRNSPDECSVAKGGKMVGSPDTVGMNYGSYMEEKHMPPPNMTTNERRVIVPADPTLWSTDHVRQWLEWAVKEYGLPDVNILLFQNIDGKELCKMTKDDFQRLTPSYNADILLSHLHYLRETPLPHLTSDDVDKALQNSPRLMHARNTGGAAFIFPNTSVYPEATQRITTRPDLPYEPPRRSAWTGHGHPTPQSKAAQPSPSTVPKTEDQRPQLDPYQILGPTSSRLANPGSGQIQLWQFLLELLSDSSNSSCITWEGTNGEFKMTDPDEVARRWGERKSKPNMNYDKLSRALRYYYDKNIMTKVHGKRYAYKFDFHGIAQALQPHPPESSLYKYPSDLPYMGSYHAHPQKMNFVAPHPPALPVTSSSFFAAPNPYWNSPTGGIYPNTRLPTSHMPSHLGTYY
Procedure, shortened: as §1

ELF1 = ELF1 (Homo sapiens, UniProt P32519 1-619)
Procedure, shortened: as §1

SPI1 = SPI1 (Homo sapiens, UniProt P17947 1-270)
Procedure, shortened: as §1

SPIB = SPIB (Homo sapiens, UniProt Q01892 1-262)
Procedure, shortened: as §1

ELK3 = target: T5, ELK3 (Homo sapiens, UniProt P41970 1-407)
T5 sequence: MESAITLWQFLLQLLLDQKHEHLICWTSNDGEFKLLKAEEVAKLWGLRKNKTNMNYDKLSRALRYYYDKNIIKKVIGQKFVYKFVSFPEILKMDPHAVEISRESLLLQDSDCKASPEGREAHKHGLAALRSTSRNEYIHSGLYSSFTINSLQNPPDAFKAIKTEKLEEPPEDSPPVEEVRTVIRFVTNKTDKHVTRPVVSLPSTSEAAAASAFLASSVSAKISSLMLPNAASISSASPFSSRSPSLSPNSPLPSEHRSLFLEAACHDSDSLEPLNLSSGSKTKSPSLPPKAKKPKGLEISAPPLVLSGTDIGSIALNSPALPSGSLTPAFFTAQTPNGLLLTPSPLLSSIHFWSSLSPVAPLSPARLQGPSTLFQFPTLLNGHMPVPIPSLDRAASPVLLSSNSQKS
Procedure, shortened: as §1

ETV5 = ETV5 (Homo sapiens, UniProt P41161 1-510)
Procedure, shortened: as §1

ELF4 = ELF4 (Homo sapiens, UniProt Q99607 1-663)
Procedure, shortened: as §1

ETV2 = target: T6, ETV2 (Homo sapiens, UniProt O00321 1-342)
T6 sequence: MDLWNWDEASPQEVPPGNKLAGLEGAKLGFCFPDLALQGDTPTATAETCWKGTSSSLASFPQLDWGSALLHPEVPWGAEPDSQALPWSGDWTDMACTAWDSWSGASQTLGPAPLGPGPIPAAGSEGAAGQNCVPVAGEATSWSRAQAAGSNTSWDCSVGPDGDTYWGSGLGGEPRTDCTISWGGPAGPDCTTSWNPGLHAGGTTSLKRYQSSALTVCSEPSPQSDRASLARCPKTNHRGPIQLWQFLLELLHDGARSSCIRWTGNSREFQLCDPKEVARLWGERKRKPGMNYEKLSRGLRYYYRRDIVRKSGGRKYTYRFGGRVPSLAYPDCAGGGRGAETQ
Procedure, shortened: as §1

ETV1 = ETV1 (Homo sapiens, UniProt P50549 1-477)
Procedure, shortened: as §1

ETV3L = target: T7, ETV3L (Homo sapiens, UniProt Q6ZN32 1-361)
T7 sequence: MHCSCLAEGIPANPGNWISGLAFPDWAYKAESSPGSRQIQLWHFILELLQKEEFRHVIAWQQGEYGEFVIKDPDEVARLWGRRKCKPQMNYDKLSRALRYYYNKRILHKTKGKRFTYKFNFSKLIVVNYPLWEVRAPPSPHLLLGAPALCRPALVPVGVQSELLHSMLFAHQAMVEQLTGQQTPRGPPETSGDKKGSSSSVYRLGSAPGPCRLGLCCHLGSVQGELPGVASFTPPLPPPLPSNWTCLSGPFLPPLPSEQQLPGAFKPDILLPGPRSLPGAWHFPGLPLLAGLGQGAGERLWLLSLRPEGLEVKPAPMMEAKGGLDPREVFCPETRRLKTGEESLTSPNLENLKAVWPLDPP
Procedure, shortened: as §1

ETS2 = target: T8, ETS2 (Homo sapiens, UniProt P15036 1-469)
T8 sequence: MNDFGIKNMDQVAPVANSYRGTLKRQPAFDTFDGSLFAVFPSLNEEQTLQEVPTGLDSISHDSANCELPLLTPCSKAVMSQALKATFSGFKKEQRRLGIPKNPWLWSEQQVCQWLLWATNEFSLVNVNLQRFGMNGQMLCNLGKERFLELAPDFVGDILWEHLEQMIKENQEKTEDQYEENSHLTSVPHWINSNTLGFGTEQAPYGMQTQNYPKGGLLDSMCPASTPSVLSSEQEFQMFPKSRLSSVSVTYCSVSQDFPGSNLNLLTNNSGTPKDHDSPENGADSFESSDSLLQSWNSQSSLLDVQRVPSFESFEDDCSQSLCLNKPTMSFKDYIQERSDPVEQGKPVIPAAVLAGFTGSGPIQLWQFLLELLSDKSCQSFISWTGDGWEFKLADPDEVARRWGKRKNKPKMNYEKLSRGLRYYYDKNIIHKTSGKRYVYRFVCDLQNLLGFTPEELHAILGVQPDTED
Procedure, shortened: as §1

ETV3 = target: T9, ETV3 (Homo sapiens, UniProt P41162-2 1-143)
T9 sequence: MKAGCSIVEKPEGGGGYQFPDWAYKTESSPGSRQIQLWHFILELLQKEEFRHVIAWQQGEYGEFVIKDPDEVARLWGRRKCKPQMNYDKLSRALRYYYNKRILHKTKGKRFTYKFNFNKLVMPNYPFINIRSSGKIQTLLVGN
Procedure, shortened: as §1

ETV6 = ETV6 (Homo sapiens, UniProt P41212 1-452)
Procedure, shortened: as §1

ELF3 = target: T10, ELF3 (Homo sapiens, UniProt P78545 1-371)
T10 sequence: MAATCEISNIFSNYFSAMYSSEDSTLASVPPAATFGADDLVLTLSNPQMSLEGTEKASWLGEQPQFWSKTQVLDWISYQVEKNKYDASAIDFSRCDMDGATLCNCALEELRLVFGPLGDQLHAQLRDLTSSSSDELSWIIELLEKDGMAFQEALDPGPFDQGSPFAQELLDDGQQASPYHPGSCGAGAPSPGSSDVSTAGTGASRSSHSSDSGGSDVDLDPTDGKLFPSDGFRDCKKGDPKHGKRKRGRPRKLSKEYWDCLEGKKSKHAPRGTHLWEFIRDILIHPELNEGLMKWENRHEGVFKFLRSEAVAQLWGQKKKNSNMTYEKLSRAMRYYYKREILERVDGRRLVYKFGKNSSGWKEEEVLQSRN
Procedure, shortened: as §1

ETV7 = target: T11, ETV7 (Homo sapiens, UniProt Q9Y603 1-341)
T11 sequence: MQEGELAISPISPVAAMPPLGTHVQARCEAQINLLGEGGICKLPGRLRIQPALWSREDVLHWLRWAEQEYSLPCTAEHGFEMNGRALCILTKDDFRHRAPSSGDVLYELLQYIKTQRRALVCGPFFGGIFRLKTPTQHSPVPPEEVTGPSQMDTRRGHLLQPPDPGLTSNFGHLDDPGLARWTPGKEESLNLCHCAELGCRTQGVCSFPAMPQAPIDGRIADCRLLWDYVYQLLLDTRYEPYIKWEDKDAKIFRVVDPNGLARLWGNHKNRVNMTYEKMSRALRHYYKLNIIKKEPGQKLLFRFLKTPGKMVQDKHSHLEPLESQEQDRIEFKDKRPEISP
Procedure, shortened: as §1

Sequence of ETV1 (P50549 whole entry): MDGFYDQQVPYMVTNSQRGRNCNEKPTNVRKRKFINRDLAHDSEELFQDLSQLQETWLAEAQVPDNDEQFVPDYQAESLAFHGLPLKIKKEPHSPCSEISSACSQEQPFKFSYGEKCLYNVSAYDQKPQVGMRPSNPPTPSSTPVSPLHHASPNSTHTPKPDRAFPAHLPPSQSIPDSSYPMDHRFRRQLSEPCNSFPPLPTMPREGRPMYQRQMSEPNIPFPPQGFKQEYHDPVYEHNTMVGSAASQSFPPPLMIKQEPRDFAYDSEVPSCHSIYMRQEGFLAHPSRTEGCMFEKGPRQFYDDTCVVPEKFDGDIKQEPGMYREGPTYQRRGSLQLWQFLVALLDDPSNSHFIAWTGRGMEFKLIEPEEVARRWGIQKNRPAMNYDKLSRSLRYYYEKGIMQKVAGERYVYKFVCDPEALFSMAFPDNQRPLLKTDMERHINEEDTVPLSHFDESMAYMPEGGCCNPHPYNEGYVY
Sequence of ELF1 (P32519 whole entry): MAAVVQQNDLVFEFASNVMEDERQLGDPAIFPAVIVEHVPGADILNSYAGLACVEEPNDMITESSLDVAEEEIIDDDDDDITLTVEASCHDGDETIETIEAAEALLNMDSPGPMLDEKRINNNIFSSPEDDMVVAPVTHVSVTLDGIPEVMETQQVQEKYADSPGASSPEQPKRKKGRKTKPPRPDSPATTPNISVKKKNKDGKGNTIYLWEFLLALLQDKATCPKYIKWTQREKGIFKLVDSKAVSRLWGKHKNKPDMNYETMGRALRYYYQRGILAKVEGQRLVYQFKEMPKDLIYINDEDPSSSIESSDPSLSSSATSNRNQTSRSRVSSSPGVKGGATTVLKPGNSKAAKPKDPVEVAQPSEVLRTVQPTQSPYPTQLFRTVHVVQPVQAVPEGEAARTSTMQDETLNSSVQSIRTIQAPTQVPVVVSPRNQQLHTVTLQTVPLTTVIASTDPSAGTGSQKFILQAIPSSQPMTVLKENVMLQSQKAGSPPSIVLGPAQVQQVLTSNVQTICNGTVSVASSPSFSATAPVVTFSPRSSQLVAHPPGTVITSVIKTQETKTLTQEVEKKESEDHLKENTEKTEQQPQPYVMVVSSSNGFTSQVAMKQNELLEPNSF
Sequence of ETV5 (P41161 whole entry): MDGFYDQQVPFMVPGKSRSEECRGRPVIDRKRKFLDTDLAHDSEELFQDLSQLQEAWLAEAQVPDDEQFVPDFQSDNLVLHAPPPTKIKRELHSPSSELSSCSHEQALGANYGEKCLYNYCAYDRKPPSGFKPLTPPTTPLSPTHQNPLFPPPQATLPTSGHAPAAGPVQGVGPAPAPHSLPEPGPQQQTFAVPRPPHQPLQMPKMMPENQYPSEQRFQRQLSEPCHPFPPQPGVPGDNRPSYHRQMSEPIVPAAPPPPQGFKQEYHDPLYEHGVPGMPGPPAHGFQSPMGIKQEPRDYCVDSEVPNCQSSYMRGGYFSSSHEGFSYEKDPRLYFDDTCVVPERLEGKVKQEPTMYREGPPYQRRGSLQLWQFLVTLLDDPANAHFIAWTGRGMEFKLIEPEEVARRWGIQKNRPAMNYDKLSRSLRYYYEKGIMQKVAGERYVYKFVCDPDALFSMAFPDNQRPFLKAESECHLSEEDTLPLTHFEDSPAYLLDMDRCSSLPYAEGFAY
Sequence of ETV6 (P41212 whole entry): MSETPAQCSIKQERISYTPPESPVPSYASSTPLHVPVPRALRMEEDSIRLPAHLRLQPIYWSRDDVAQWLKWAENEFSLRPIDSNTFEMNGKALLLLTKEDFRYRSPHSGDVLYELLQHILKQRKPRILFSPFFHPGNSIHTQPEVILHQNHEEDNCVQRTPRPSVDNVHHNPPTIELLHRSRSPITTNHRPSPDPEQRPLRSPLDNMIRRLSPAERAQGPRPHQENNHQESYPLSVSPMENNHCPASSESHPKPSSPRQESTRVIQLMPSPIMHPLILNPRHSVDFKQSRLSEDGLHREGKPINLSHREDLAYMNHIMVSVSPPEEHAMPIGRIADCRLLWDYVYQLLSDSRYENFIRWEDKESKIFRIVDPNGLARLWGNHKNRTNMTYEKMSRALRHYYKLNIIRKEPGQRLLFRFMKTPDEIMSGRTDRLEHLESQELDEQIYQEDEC
Sequence of ELF4 (Q99607 whole entry): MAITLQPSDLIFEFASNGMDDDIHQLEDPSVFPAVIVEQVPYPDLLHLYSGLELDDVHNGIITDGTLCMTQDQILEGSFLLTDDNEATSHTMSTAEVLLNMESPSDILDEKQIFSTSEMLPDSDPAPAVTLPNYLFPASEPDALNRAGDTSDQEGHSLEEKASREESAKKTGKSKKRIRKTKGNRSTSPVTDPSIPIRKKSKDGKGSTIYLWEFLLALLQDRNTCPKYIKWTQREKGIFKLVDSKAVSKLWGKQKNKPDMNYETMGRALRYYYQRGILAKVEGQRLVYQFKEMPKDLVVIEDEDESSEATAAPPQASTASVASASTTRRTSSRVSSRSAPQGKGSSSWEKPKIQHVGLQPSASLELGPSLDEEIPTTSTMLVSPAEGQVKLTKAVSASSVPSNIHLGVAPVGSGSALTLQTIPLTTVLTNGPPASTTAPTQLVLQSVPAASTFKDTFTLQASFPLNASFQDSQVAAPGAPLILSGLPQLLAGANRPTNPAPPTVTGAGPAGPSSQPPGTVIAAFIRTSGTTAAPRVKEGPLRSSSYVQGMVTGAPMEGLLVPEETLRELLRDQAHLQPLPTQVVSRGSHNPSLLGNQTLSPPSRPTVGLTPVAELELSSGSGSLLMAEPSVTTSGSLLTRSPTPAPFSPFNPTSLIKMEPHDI
Sequence of SPIB (Q01892 whole entry): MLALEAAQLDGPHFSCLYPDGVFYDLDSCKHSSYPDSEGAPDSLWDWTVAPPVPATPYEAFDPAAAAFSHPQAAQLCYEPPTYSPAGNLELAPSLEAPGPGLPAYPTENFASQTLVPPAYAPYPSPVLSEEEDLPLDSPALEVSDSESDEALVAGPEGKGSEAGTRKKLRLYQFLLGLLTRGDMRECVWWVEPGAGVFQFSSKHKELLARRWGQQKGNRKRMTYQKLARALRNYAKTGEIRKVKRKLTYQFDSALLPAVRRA

CCCTGA
binding signal (FLI1): 1 fold enrichment (6-mer frequency, TF over GST control) | binding signal (ELK1): 1.18 fold enrichment (6-mer frequency, TF over GST control) | binding signal (GABPA): 1.05 fold enrichment (6-mer frequency, TF over GST control) | binding signal (ERG): 1.04 fold enrichment (6-mer frequency, TF over GST control) | binding signal (ELF1): 1.06 fold enrichment (6-mer frequency, TF over GST control) | binding signal (SPI1): 1.03 fold enrichment (6-mer frequency, TF over GST control) | binding signal (SPIB): 1.1 fold enrichment (6-mer frequency, TF over GST control) | binding signal (ELK3): 1.12 fold enrichment (6-mer frequency, TF over GST control) | binding signal (ETV5): 1.07 fold enrichment (6-mer frequency, TF over GST control) | binding signal (ELF4): 1.05 fold enrichment (6-mer frequency, TF over GST control) | binding signal (ETV2): 1.17 fold enrichment (6-mer frequency, TF over GST control) | binding signal (ETV1): 1.09 fold enrichment (6-mer frequency, TF over GST control) | binding signal (ETV3L): 1.04 fold enrichment (6-mer frequency, TF over GST control) | binding signal (ETS2): 1.02 fold enrichment (6-mer frequency, TF over GST control) | binding signal (ETV3): 1.01 fold enrichment (6-mer frequency, TF over GST control) | binding signal (ETV6): 1.05 fold enrichment (6-mer frequency, TF over GST control)

GGTATC
binding signal (FLI1): 1.11 fold enrichment (6-mer frequency, TF over GST control) | binding signal (ELK1): 1.07 fold enrichment (6-mer frequency, TF over GST control) | binding signal (GABPA): 1.06 fold enrichment (6-mer frequency, TF over GST control) | binding signal (ERG): 1.07 fold enrichment (6-mer frequency, TF over GST control) | binding signal (ELF1): 1.09 fold enrichment (6-mer frequency, TF over GST control) | binding signal (SPI1): 1.02 fold enrichment (6-mer frequency, TF over GST control) | binding signal (SPIB): 1.04 fold enrichment (6-mer frequency, TF over GST control) | binding signal (ETV5): 1.06 fold enrichment (6-mer frequency, TF over GST control) | binding signal (ELF4): 1.08 fold enrichment (6-mer frequency, TF over GST control) | binding signal (ETV2): 1.23 fold enrichment (6-mer frequency, TF over GST control) | binding signal (ELF3): 1.23 fold enrichment (6-mer frequency, TF over GST control) | binding signal (ETV1): 1.1 fold enrichment (6-mer frequency, TF over GST control) | binding signal (ETV3L): 1.02 fold enrichment (6-mer frequency, TF over GST control) | binding signal (ETS2): 1.01 fold enrichment (6-mer frequency, TF over GST control) | binding signal (ETV7): 1.06 fold enrichment (6-mer frequency, TF over GST control) | binding signal (ETV3): 1.04 fold enrichment (6-mer frequency, TF over GST control) | binding signal (ETV6): 1.03 fold enrichment (6-mer frequency, TF over GST control)
